Screening data as filed in PubChem.
BAZ2B block – qHTS Assay for Inhibitors of BAZ2B; AlphaScreen BAZ2B-H3K14Ac peptide displacement; Potency, µM (series often up to 114 µM), most hits filed as inhibitors; AID 504333, 2011; actives 4.4% (n = 360,000); note: nearly all actives have a fitted effect of over 60% in size
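Compounds, titrated to a top concentration of 110 uM, were incubated 30 min at room temperature with preformed BAZ2B/acetyl-K14 H3 peptide complex (50 nM each). Proximity signal was measured by AlphaScreen after 20 min with beads.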
Six1-Eya2 inh – qHTS Assay for Inhibitors of the Six1/Eya2 Interaction. actives 0.56% (n = 360,000). AlphaScreen GST-Six1/His-Eya2 binding, biochemical; stronger effect = lower value. activity change, % (no concentration beside the values). Homeobox protein SIX1 (Homo sapiens) + Protein phosphatase EYA2 (Homo sapiens), …; in the data active = activity change below about -65%; inconclusive = mostly about -30% to -63%
Target sequence (O00167 whole entry, looked up): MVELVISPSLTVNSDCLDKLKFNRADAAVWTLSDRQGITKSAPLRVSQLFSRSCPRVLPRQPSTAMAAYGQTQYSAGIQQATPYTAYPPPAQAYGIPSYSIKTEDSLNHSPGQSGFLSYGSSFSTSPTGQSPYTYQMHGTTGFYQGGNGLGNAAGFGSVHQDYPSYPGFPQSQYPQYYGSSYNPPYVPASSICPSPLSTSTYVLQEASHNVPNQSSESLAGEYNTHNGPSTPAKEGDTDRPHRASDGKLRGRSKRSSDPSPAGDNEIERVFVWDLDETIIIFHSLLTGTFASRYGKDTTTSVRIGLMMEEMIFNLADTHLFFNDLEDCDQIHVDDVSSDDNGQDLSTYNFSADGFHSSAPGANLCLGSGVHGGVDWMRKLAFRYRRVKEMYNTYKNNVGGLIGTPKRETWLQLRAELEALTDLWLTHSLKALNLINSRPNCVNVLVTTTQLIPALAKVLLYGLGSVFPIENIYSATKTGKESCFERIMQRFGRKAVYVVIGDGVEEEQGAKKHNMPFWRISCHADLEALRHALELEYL
Target sequence (Q15475 whole entry, looked up): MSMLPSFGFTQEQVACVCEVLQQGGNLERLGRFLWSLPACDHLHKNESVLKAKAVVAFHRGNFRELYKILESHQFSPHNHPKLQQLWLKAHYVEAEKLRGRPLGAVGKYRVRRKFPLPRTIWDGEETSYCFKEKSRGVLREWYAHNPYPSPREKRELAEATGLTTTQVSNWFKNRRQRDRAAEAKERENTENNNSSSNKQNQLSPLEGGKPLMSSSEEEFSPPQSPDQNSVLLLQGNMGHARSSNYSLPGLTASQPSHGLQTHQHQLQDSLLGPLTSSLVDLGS
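AlphaScreen with GST-Six1 and His-Eya2 (5X mix: 250 nM and 500 nM), glutathione donor and nickel acceptor beads; buffer 50 mM Tris pH 8.0, 300 mM NaCl, 1 mM TCEP; 1 h at 37 C in the dark.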
G9a block – qHTS Assay for Inhibitors of Histone Lysine Methyltransferase G9a | actives 8.8% (n = 350,000) | G9a H3K9 monomethylation, AlphaScreen, 2 h | AID 504332, 2011 | Histone-lysine N-methyltransferase EHMT2 (Homo sapiens), Q96KQ7 | Potency, µM (highest dose often 102 µM), hits mostly inhibitors; note: nearly all actives have a fitted effect of over 75% in size
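Signal arises when biotinylated H3K9 peptide, once monomethylated, bridges streptavidin donor and antibody-captured acceptor beads. Enzyme at 20 nM was preincubated 15 min with test compounds; peptide 500 nM and SAM 20 uM then reacted for 2 h.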
HP1b binding inh – HTS for Inhibitors of HP1-beta Chromodomain Interactions with Methylated Histone Tails. AlphaScreen HP1-beta / biotin-H3K9me3 peptide binding. Chromobox protein homolog 1 (Homo sapiens), P83916. Potency, µM (titrated, usually from 114 µM), usual class: inhibitors. actives 0.56% (n = 390,000); note: nearly all actives have a fitted effect of over 70% in size
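HP1-beta protein (50 nM final) preincubated 30 min at room temperature with biotinylated H3(1-18)K9me3 peptide (50 nM) in PBS pH 7.4, 0.01% Tween-20, then compound added for 30 min. AlphaScreen streptavidin donor/nickel chelate acceptor beads (10 ug/mL final), 30 min dark, luminescence read.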
CtBP-E1A inh – qHTS Assay for Inhibitors of the CtBP/E1A Interaction | CtBP / adenovirus E1A interaction (AlphaScreen) | AlphaScreen GST-E1A/His-CtBP binding, 1536-well; stronger effect = lower value | activity change, % (test concentration not listed) | actives 0.49% (n = 340,000) | AID 651724, 2012; in the data active = activity change below about -65%; inconclusive = mostly about -30% to -63%
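Protein mix (5X: 125 nM each GST-E1A, His-CtBP) was incubated with pinned compound 2 h at 37 deg C in dark, in 50 mM Tris pH 8.0 buffer with 300 mM NaCl. Glutathione donor and nickel acceptor beads followed; AlphaScreen signal read after 1 h.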
JMJD2A Tudor inh – qHTS Assay for Inhibitors of JMJD2A-Tudor Domain; Lysine-specific demethylase 4A (Homo sapiens), O75164; Potency, µM (top dose mostly 114 µM), actives largely listed as inhibitors; AlphaScreen JMJD2A-Tudor / H3K4me3 peptide binding; actives 4.4% (n = 390,000); note: nearly all actives have a fitted effect of over 50% in size
Hits are given with their value; i = inactive; ? = inconclusive; nt = not tested or not shown; [ ] = remark or other dose. An excerpt weighted towards active compounds, which were near 10% of everything screened. Unless noted, calls come from the whole dose curve; as a rule, active = well fitted inhibition curve with a large enough effect; inconclusive = small, poorly fitted or top-dose-only effect; inactive = no such curve, though single readings can be large or run the other way.

SMILES | BAZ2B block | Six1-Eya2 inh | G9a block | HP1b binding inh | CtBP-E1A inh | JMJD2A Tudor inh
S=C(Nc1ccccc1)N1N=C(c2cccs2)CC1c1cccs1 (stereo unspecified) | i | i | nt | i | i | 20µM
Cc1c(-c2ccc(Br)cc2)[n+](=O)c2c(n1[O-])CCCCC2 | i | i | nt | i | i | i
O=C(CSc1nc2[nH]ncc2c(=O)[nH]1)Nc1nccs1 | i | nt | i | nt | nt | nt
N#Cc1cc2ccccc2n2nnnc12 | i | i | 50µM | i | i | i
COc1ccc(S(=O)(=O)N(Cc2ccco2)Cc2cc3ccccc3[nH]c2=O)cc1 | i | i | i | i | i | i
CC(C)c1ccc(NC2CCCN(C(=O)CN3CCCC3=O)C2)cc1 (stereo unspecified) | i | i | i | i | i | i
COc1ccc(CN2CC(=O)N(c3cc(Cl)ccc3C)C2=S)cc1OC | i | i | 70.8µM | i | i | i
COc1cccc2c(=O)cc(C)n(CC(=O)Nc3ccc(C)c(C)c3)c12 | i | -93.7 | i[12.7 µM] | i | -70.2 | i
O=C(NCc1n[nH]c(=S)n1-c1cccc(Cl)c1)c1ccc(S(=O)(=O)N2CCCC2)cc1 | ? | i | ? | i | i | 89µM
COc1ccc(NS(=O)(=O)c2cccc(C(=O)NNC(=O)NCCCl)c2)cc1 | i | i | 50µM | i | i | i
CN(CCOc1ccc(Cl)cc1)CC(O)c1ccccc1 (stereo unspecified) | 20µM | i | 3.55µM | 70.8µM | i | 1.12µM
COc1ccc(C(=O)N/N=C/c2ccc(OC)c(CN3CCN(c4ccc(F)cc4)CC3)c2)cc1 | i | i | i | i | i | ?
CCCCc1nn2c(=O)cc(COC(=O)CNC(=O)COc3ccc(C)cc3)nc2s1 | i | nt | i | i | nt | i
Cn1cccc1C(=O)NCc1ccc(Cl)cc1 | ? | i | 44.7µM | i | i | i
COc1cccc(/C=N/NC(=O)c2ccncc2)c1OC(=O)c1ccc(Br)cc1 | i | ? | i[0.0925 µM] | i | -81 | ?
COc1ccc(C(=O)NC(=S)N2CCOCC2)cc1[N+](=O)[O-] | i | i | 35.5µM | i | i | i
Clc1ccc(OCCCN2CCCCC2)c(Br)c1 | 79µM | i | 3.5µM | ? | i | 4µM
COc1ccc(CNc2ccc(C)cc2)cc1Br | 50µM | i | ? | ? | i | i
Cc1nnc(N2C(=O)C(=O)/C(=C(/O)c3ccc4c(c3)OCCO4)C2c2cccc([N+](=O)[O-])c2)s1 (stereo unspecified) | nt | i | nt | nt | i | nt
O=C(Nc1nnc(SCc2cc(=O)n3cc(Cl)ccc3n2)s1)c1cccc(F)c1 | i | nt | i | i | nt | i
CCCCCNC(=O)c1ccc2c(=O)n(CCc3ccccc3)c(=O)[nH]c2c1 | i | nt | i | i | nt | i
CC1CCN(C2=NC(=O)/C(=C/c3ccccc3F)S2)CC1 | i | i | i | i | i | i
c1ccc(-c2csc(-n3cnnn3)n2)cc1 | i | i | i | i | i | i
CC(C)=O | nt | nt | i | nt | nt | nt
CCOC(=O)c1c(NC(C)=O)sc(C(=O)NC2CCCC2)c1C | i | i | i | i | i | i
SMILES | BAZ2B block | Six1-Eya2 inh | G9a block | HP1b binding inh | CtBP-E1A inh | JMJD2A Tudor inh
CCc1nc2ccc(C(=O)NCc3ccc(N(C)C)cc3)cc2nc1CC | ? | nt | 3.55µM | i | nt | i
CC(=O)Nc1ccc(C2=NN(CC#N)C(=O)SC2)cc1 | i | i | i[12.7 µM] | i | i | i
C#CCOCCOCCOCCNc1nc(N2CCN(C(=O)[C@H]([C@@H](C)CC)n3cc([C@@H](N)Cc4ccc(O)cc4)nn3)CC2)nc(N2CCN(C(=O)[C@H](CCCCN)n3cc([C@@H](N)C(C)CC)nn3)CC2)n1 (stereo partly specified) | 79µM | i | ? | i | i | 50µM
O=C(N/N=C/c1ccc(O)c(O)c1)c1ccc(-n2cnnn2)cc1 | 50µM | i | ? | i | nt | ?
N#C/C(=C\c1cc2ccccc2nc1N1CCCCC1)C(N)=O | i | i | i | i | i | i
COc1ccc(C)cc1Nc1cc(C)nc(C)n1 | i | nt | i | i | nt | i
